# Inconclusive results are not listed. Activity calls are given as the source filed them. How the source made its calls: active means hit-call score of the fitted dose curve at least 0.9, where 1 is the maximum; inconclusive means response in the unintended direction; inactive means score below 0.9.
# Target: Estrogen receptor (Homo sapiens) (UniProt P03372)
# Assay: CCTE_Deisenroth_AIME_384WELL_LUC_Inactive: CCTE's 384-well Estrogen Receptor Transactivation Assay without AIME metabolic competence (ERTA luciferase; metabolism negative), Deisenroth Lab (AID 2284038);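 further: hits raise estrogen receptor luciferase signal so potencies reflect agonists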
# Outline: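 Chemicals (10-point series, 0.002 - 200 uM) were incubated 2 hours with alginate-water microsphere lids lacking S9, then the conditioned medium was transferred to VM7Luc4E2 breast cells for 24 hour. Luciferase induction was read by bioluminescence, fitted upward relative to 17beta-estradiol.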
# Sequence of Estrogen receptor (Homo sapiens) (P03372 whole entry, looked up): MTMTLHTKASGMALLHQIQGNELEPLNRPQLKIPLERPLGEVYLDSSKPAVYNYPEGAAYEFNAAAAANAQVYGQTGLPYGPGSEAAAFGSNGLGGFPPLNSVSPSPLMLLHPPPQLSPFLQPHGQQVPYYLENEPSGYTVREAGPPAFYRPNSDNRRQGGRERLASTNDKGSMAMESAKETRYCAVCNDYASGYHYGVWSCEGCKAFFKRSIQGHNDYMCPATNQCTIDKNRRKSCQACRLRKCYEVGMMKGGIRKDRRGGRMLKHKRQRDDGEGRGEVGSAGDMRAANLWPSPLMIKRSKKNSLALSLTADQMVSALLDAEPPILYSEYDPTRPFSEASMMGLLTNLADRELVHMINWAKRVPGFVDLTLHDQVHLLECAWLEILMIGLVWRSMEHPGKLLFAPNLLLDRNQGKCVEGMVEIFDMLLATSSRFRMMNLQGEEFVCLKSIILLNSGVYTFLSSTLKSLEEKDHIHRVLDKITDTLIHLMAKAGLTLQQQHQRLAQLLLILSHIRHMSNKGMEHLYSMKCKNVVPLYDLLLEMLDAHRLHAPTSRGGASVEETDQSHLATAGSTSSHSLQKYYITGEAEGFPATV
smiles,measurement,value
CCCCCCCCCCCCOC(=O)c1cc(O)c(O)c(O)c1,outcome,inactive

# Source: PubChem BioAssay (EPA / NIEHS)
